What all share (assay): PBM; 200 nM protein, PBS
What all share (conditions): dsDNA, one strand shown

Test [1] concerns the target T1, VENTX (Homo sapiens, UniProt O95231 78-163, R121Q).
T1 sequence: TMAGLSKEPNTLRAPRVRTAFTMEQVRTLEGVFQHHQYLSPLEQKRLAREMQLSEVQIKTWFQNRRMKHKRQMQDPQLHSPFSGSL

For test [2], the target named is T2, VENTX (Homo sapiens, UniProt O95231 78-163).
T2 sequence: T1 sequence with Q44R

In test [3] the target is HOXA7 (Homo sapiens, UniProt P31268 116-202).
The target of test [4] is T3, VENTX (Homo sapiens, UniProt O95231 78-163, Y115F).
T3 sequence: T1 sequence with Y38F, Q44R

For test [5], the target named is MSX2 (Homo sapiens, UniProt P35548 130-214, R199I).
In test [6] the target is MSX2 (Homo sapiens, UniProt P35548 130-214).
Test [7] has as its target MSX2 (Homo sapiens, UniProt P35548 130-214, F161Y).
Test [8] deals with HOXA7 (Homo sapiens, UniProt P31268 116-202, W177C).
In test [9] the target is HOXC10 (Homo sapiens, UniProt Q9NYD6 254-340).
Test [10] addresses HOXB6 (Homo sapiens, UniProt P17509 132-218, K202E).
For test [11], the target named is HOXA2 (Homo sapiens, UniProt O43364 129-215, R185T).
The target of test [12] is PITX2 (Homo sapiens, UniProt Q99697 72-157).
In test [13] the target is HOXA2 (Homo sapiens, UniProt O43364 129-215, R185K).
Test [14] deals with HOXC10 (Homo sapiens, UniProt Q9NYD6 254-340, K271E).
Test [15] deals with HOXA2 (Homo sapiens, UniProt O43364 129-215, Y150S).
Test [16] addresses HOXA2 (Homo sapiens, UniProt O43364 129-215).
Test [17] concerns the target HOXB6 (Homo sapiens, UniProt P17509 132-218).
The target in test [18] is T4, PAX4 (Homo sapiens, UniProt O43316 9-242, R200K).
T4 sequence: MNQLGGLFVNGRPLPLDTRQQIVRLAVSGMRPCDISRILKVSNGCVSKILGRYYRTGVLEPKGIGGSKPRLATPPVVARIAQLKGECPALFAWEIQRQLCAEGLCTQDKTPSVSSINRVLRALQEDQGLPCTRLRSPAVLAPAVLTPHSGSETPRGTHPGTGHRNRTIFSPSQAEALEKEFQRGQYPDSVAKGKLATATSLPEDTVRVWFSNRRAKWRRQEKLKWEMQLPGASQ

Test [19] concerns the target T5, PAX4 (Homo sapiens, UniProt O43316 9-242).
T5 sequence: T4 sequence with K192R

Test [20] has as its target HOXB9 (Homo sapiens, UniProt P17482 171-250).
In test [21] the target is T6, PAX4 (Homo sapiens, UniProt O43316 9-242, R200Q).
T6 sequence: T4 sequence with K192Q

Test [22] has as its target T7, PAX4 (Homo sapiens, UniProt O43316 9-242, F177V).
T7 sequence: T4 sequence with F169V, K192R

Test [23] addresses T8, PAX4 (Homo sapiens, UniProt O43316 9-242, F177Y).
T8 sequence: T4 sequence with F169Y, K192R

Test [24] deals with HOXB9 (Homo sapiens, UniProt P17482 171-250, R186Q).
Test [25] concerns the target T9, PAX4 (Homo sapiens, UniProt O43316 9-242, R227W).
T9 sequence: T4 sequence with K192R, R219W

The target of test [26] is ALX1 (Homo sapiens, UniProt Q15699 118-204, L144V).
The target of test [27] is ALX3 (Homo sapiens, UniProt O95076 139-225, N203Q).
The target in test [28] is ALX1 (Homo sapiens, UniProt Q15699 118-204, L144R).
The target in test [29] is ALX3 (Homo sapiens, UniProt O95076 139-225).
The target in test [30] is ALX3 (Homo sapiens, UniProt O95076 139-225, L168Q).
Test [31] deals with ALX3 (Homo sapiens, UniProt O95076 139-225, L168V).
Test [32] addresses NKX3-2 (Homo sapiens, UniProt P78367 192-278, P234S).
The target of test [33] is ALX1 (Homo sapiens, UniProt Q15699 118-204).
Test [34] deals with ALX3 (Homo sapiens, UniProt O95076 139-225, N203S).
For test [35], the target named is NKX3-2 (Homo sapiens, UniProt P78367 192-278).

Positions count from the first letter of the chain named.

Chain of HOXA7 (Homo sapiens, UniProt P31268 116-202) (P31268 116-202): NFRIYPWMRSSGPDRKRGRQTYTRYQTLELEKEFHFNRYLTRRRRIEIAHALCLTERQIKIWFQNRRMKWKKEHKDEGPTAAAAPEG
Chain of HOXA7 (Homo sapiens, UniProt P31268 116-202, W177C) (P31268 116-202 W177C): as the sequence (P31268 116-202) above, with W62C counted along it
Chain of HOXA2 (Homo sapiens, UniProt O43364 129-215, R185K) (O43364 129-215 R185K): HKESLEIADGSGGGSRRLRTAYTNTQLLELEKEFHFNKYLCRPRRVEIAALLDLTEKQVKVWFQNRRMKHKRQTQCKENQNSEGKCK
Chain of HOXA2 (Homo sapiens, UniProt O43364 129-215, Y150S) (O43364 129-215 Y150S): as the sequence (O43364 129-215 R185K) above, with Y22S, K57R counted along it
Chain of HOXA2 (Homo sapiens, UniProt O43364 129-215) (O43364 129-215): as the sequence (O43364 129-215 R185K) above, with K57R counted along it
Chain of HOXA2 (Homo sapiens, UniProt O43364 129-215, R185T) (O43364 129-215 R185T): as the sequence (O43364 129-215 R185K) above, with K57T counted along it
Chain of HOXB6 (Homo sapiens, UniProt P17509 132-218) (P17509 132-218): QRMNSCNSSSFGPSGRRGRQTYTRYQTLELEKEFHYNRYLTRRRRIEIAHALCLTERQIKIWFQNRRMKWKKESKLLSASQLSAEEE
Chain of NKX3-2 (Homo sapiens, UniProt P78367 192-278) (P78367 192-278): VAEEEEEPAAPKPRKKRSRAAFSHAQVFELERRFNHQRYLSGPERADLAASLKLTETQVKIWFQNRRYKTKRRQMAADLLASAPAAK
Chain of MSX2 (Homo sapiens, UniProt P35548 130-214, F161Y) (P35548 130-214 F161Y): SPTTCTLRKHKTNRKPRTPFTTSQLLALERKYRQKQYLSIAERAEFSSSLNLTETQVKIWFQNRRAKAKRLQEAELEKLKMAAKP
Chain of HOXB9 (Homo sapiens, UniProt P17482 171-250, R186Q) (P17482 171-250 R186Q): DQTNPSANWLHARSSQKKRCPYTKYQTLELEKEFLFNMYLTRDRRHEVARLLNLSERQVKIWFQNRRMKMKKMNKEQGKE
Chain of ALX3 (Homo sapiens, UniProt O95076 139-225, N203S) (O95076 139-225 N203S): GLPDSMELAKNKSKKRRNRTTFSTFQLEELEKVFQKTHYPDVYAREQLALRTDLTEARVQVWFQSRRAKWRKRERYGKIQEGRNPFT
Chain of NKX3-2 (Homo sapiens, UniProt P78367 192-278, P234S) (P78367 192-278 P234S): as the sequence (P78367 192-278) above, with P43S counted along it
Chain of HOXC10 (Homo sapiens, UniProt Q9NYD6 254-340) (Q9NYD6 254-340): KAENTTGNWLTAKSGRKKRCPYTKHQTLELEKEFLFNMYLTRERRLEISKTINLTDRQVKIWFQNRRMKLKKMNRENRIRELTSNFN
Chain of ALX1 (Homo sapiens, UniProt Q15699 118-204) (Q15699 118-204): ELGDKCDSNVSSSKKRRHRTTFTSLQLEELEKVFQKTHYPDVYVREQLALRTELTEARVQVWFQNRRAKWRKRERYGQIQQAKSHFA
Chain of HOXC10 (Homo sapiens, UniProt Q9NYD6 254-340, K271E) (Q9NYD6 254-340 K271E): as the sequence (Q9NYD6 254-340) above, with K18E counted along it
Chain of ALX3 (Homo sapiens, UniProt O95076 139-225, L168Q) (O95076 139-225 L168Q): as the sequence (O95076 139-225 N203S) above, with L30Q, S65N counted along it
Chain of HOXB6 (Homo sapiens, UniProt P17509 132-218, K202E) (P17509 132-218 K202E): as the sequence (P17509 132-218) above, with K71E counted along it
Chain of ALX1 (Homo sapiens, UniProt Q15699 118-204, L144V) (Q15699 118-204 L144V): as the sequence (Q15699 118-204) above, with L27V counted along it
Chain of MSX2 (Homo sapiens, UniProt P35548 130-214) (P35548 130-214): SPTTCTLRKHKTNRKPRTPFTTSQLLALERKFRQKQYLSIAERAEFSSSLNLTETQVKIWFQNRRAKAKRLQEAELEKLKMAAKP
Chain of ALX1 (Homo sapiens, UniProt Q15699 118-204, L144R) (Q15699 118-204 L144R): as the sequence (Q15699 118-204) above, with L27R counted along it
Chain of MSX2 (Homo sapiens, UniProt P35548 130-214, R199I) (P35548 130-214 R199I): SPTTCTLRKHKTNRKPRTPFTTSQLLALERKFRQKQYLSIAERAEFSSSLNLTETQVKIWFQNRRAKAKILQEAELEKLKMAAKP
Chain of ALX3 (Homo sapiens, UniProt O95076 139-225, N203Q) (O95076 139-225 N203Q): as the sequence (O95076 139-225 N203S) above, with S65Q counted along it
Chain of ALX3 (Homo sapiens, UniProt O95076 139-225) (O95076 139-225): as the sequence (O95076 139-225 N203S) above, with S65N counted along it
Chain of HOXB9 (Homo sapiens, UniProt P17482 171-250) (P17482 171-250): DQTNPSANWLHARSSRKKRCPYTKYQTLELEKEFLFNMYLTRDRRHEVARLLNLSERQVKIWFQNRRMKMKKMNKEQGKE
Chain of ALX3 (Homo sapiens, UniProt O95076 139-225, L168V) (O95076 139-225 L168V): as the sequence (O95076 139-225 N203S) above, with L30V, S65N counted along it

For the sequence CGTCCAGC, the binding signal is 8.04 upbm affinity estimate (log intensity, higher = more binding, comparable within an allelic series) in test [1]; 7.65 upbm affinity estimate (log intensity, higher = more binding, comparable within an allelic series) in test [2]; 8.59 upbm affinity estimate (log intensity, higher = more binding, comparable within an allelic series) in [3]; 7.81 upbm affinity estimate (log intensity, higher = more binding, comparable within an allelic series) in [4]; 9.63 upbm affinity estimate (log intensity, higher = more binding, comparable within an allelic series) in [5]; 9.6 upbm affinity estimate (log intensity, higher = more binding, comparable within an allelic series) in [6]. Further, the binding signal in test [7] was 9.74 upbm affinity estimate (log intensity, higher = more binding, comparable within an allelic series); in test [8], 8.41 upbm affinity estimate (log intensity, higher = more binding, comparable within an allelic series).
With AGCGATTA, the binding signal in test [1] was 11.2 upbm affinity estimate (log intensity, higher = more binding, comparable within an allelic series); in test [2], 12.3 upbm affinity estimate (log intensity, higher = more binding, comparable within an allelic series); in test [4], 11.3 upbm affinity estimate (log intensity, higher = more binding, comparable within an allelic series).
In the case of AGGGGGCG, the binding signal was 8.25 upbm affinity estimate (log intensity, higher = more binding, comparable within an allelic series) in test [1]; 8.25 upbm affinity estimate (log intensity, higher = more binding, comparable within an allelic series) in test [2]; 10 upbm affinity estimate (log intensity, higher = more binding, comparable within an allelic series) in [9]; 8.23 upbm affinity estimate (log intensity, higher = more binding, comparable within an allelic series) in test [4]; 9 upbm affinity estimate (log intensity, higher = more binding, comparable within an allelic series) in test [10]; 7.3 upbm affinity estimate (log intensity, higher = more binding, comparable within an allelic series) in [11]. The binding signal in [12] is 8.12 upbm affinity estimate (log intensity, higher = more binding, comparable within an allelic series); in [13] it was 10.2 upbm affinity estimate (log intensity, higher = more binding, comparable within an allelic series); in [14], 9.95 upbm affinity estimate (log intensity, higher = more binding, comparable within an allelic series); in test [15], 10.3 upbm affinity estimate (log intensity, higher = more binding, comparable within an allelic series); in test [16], 7.28 upbm affinity estimate (log intensity, higher = more binding, comparable within an allelic series); in [17], 8.93 upbm affinity estimate (log intensity, higher = more binding, comparable within an allelic series).
On to AGCCCGGA, for which the binding signal was 8.11 upbm affinity estimate (log intensity, higher = more binding, comparable within an allelic series) in test [1]; 7.92 upbm affinity estimate (log intensity, higher = more binding, comparable within an allelic series) in [2]; 8.12 upbm affinity estimate (log intensity, higher = more binding, comparable within an allelic series) in [4].
On to CCGAATTA, for which the binding signal is 10.1 upbm affinity estimate (log intensity, higher = more binding, comparable within an allelic series) in test [1]; 10.6 upbm affinity estimate (log intensity, higher = more binding, comparable within an allelic series) in [2]; 11.8 upbm affinity estimate (log intensity, higher = more binding, comparable within an allelic series) in test [18]; 9.98 upbm affinity estimate (log intensity, higher = more binding, comparable within an allelic series) in [4]; 12.4 upbm affinity estimate (log intensity, higher = more binding, comparable within an allelic series) in [19]; 10.1 upbm affinity estimate (log intensity, higher = more binding, comparable within an allelic series) in test [20]. The binding signal in test [21] is 11.8 upbm affinity estimate (log intensity, higher = more binding, comparable within an allelic series); in test [22], 10.4 upbm affinity estimate (log intensity, higher = more binding, comparable within an allelic series); in test [23], 11.1 upbm affinity estimate (log intensity, higher = more binding, comparable within an allelic series); in test [24] it was 10 upbm affinity estimate (log intensity, higher = more binding, comparable within an allelic series); in test [25], 10.9 upbm affinity estimate (log intensity, higher = more binding, comparable within an allelic series).
On to ATTAGGTG, for which the binding signal in [1] was 10.8 upbm affinity estimate (log intensity, higher = more binding, comparable within an allelic series); in [2] it was 11.2 upbm affinity estimate (log intensity, higher = more binding, comparable within an allelic series); in [3], 10 upbm affinity estimate (log intensity, higher = more binding, comparable within an allelic series); in test [4] it was 10.5 upbm affinity estimate (log intensity, higher = more binding, comparable within an allelic series); in [8], 8.8 upbm affinity estimate (log intensity, higher = more binding, comparable within an allelic series).
Regarding CGGCCCCC, the binding signal in test [1] was 8.06 upbm affinity estimate (log intensity, higher = more binding, comparable within an allelic series); in test [2] it was 8.05 upbm affinity estimate (log intensity, higher = more binding, comparable within an allelic series); in [3], 8.26 upbm affinity estimate (log intensity, higher = more binding, comparable within an allelic series); in [4], 8.12 upbm affinity estimate (log intensity, higher = more binding, comparable within an allelic series); in test [11], 7.13 upbm affinity estimate (log intensity, higher = more binding, comparable within an allelic series); in [26] it was 6.51 upbm affinity estimate (log intensity, higher = more binding, comparable within an allelic series). For the same sequence, the binding signal is 7.78 upbm affinity estimate (log intensity, higher = more binding, comparable within an allelic series) in test [27]; 7.78 upbm affinity estimate (log intensity, higher = more binding, comparable within an allelic series) in test [12]; 9.86 upbm affinity estimate (log intensity, higher = more binding, comparable within an allelic series) in test [13]; 6.5 upbm affinity estimate (log intensity, higher = more binding, comparable within an allelic series) in test [28]; 7.73 upbm affinity estimate (log intensity, higher = more binding, comparable within an allelic series) in test [29]; 7.68 upbm affinity estimate (log intensity, higher = more binding, comparable within an allelic series) in test [30]. Further, the binding signal was 7.67 upbm affinity estimate (log intensity, higher = more binding, comparable within an allelic series) in [31]; 10.3 upbm affinity estimate (log intensity, higher = more binding, comparable within an allelic series) in test [15]; 8.35 upbm affinity estimate (log intensity, higher = more binding, comparable within an allelic series) in [8]; 10.4 upbm affinity estimate (log intensity, higher = more binding, comparable within an allelic series) in test [32]; 6.49 upbm affinity estimate (log intensity, higher = more binding, comparable within an allelic series) in [33]; 7.76 upbm affinity estimate (log intensity, higher = more binding, comparable within an allelic series) in test [34]. For the same sequence, the binding signal in [16] was 7.15 upbm affinity estimate (log intensity, higher = more binding, comparable within an allelic series); in test [35] it was 10.4 upbm affinity estimate (log intensity, higher = more binding, comparable within an allelic series).

For the origin of these results see PMC11006913.
